Only some compounds are listed: those with a hit (about 28% of all), similar ones and a draw of the others.
CYP2C19 activ = human CYP2C19 activators, primary screen, biochemical, luminescence | Cytochrome P450 2C19 (Homo sapiens), P33261 | AID 1025, 2008 | 96,000 tested, under 10 active | recombinant CYP2C19, luciferin-H EGE luminescence; hits give high values; 0 = fully inhibited enzyme, 1 = untreated enzyme | activation factor at 5 µM;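 active means activation factor of at least 2 at 5 µM in the primary screen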;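 further: 0 = wells with 2.5 mM tranylcypromine and 1 = vehicle-only wells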
CYP2C9 activ = human CYP2C9 activators, primary screen, biochemical, luminescence; Cytochrome P450 2C9 (Homo sapiens), P11712; recombinant CYP2C9, luciferin-H conversion; hits give high values; factor 1 = untreated enzyme, 0 = blocked; activation factor at 5 µM; 96,000 compounds, 1.4% hits; AID 1024, 2008;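 active means activation factor of 2 or more for CYP2C9 at a 5 µM dose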;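 further: 0 = sulfaphenazole-blocked wells and 1 = vehicle-only wells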
Target sequence (P11712 whole entry, looked up): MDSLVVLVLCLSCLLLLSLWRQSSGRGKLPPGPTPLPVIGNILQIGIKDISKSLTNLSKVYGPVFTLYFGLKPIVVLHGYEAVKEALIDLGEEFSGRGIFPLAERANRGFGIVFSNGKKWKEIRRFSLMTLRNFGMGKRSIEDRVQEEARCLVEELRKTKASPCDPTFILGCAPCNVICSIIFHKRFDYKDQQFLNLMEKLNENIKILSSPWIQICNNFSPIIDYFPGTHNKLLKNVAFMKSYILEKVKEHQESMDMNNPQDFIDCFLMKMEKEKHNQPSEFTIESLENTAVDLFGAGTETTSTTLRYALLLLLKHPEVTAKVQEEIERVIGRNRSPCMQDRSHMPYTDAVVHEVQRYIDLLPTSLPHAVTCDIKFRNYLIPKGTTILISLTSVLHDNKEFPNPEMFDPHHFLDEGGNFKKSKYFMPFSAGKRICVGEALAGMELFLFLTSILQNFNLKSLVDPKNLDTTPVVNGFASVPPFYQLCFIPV
PTK2B oligo ant = antagonists of Pyk2 self-association, primary screen, Q293 cells, FERM NanoBiT luminescence, HTS; z-score (the deposit names both 25 µM and 10 µM); 99,000 compounds, 0.83% hits; hits give low values;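 active means Z-score of -3 or lower, scaled per plate to the spread of control and sample wells; inactive means z-score above -3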;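 further: negative z-score means lost luminescence so less FERM oligomerization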
CYP2C19 inh = blockers of cytochrome P450 2C19 activity – biochemical, luminescence, ADME assay, primary screen; 96,000 compounds, 21% hits; inhibition, % at 5 µM; CYP2C19 Supersomes, luciferin-H EGE luminescence, 30 min; AID 778, 2007;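 active means CYP2C19 inhibition above a set limit at 5 µM in the primary screen, cut at about 50% in these data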;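 further: plate controls were negative control wells for no effect and 2.5 mM tranylcypromine positive control for full effect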
CYP2C9 inh = blockers of cytochrome P450 2C9 activity – biochemical, luminescence, ADME assay, primary screen. 96,000 compounds, 20% hits. CYP2C9 Supersomes, luciferin-H conversion. inhibition, % at 5 µM. P11712;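 active means blocking of liver enzyme CYP2C9 beyond about 50% at 5 µM, limit read from the data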
* marks the source's active call; other numbers are inactive results; x = no result given.

SMILES | CYP2C19 activ | CYP2C9 activ | PTK2B oligo ant | CYP2C19 inh | CYP2C9 inh
Cc1nnc(SCCn2c(Br)nc3c2c(=O)[nH]c(=O)n3C)s1 | 1 | 0.9 | -0.41 | 1 | 14
CC1CCN(c2oc(-c3ccccc3Cl)nc2C#N)CC1 | 0.1 | 0.1 | -1.1 | 86* | 87*
CCCCn1c(SCC(=O)N2CCCc3ccccc32)nc2c1c(=O)n(C)c(=O)n2C | 0.8 | 0.4 | -0.92 | 18 | 63*
O=C(Nn1c(-c2ccccc2)nc2ccccc2c1=O)C1CCC1 | 0.9 | 0.9 | 0.32 | 13 | 9
O=C(NCCc1ccccc1)c1ccc(Br)o1 | 0.5 | 1 | x | 51* | 1
CC(=O)c1ccc(N2CCN(C(=S)Nc3ccccc3)CC2)cc1 | 0.9 | 1 | 0.55 | 8 | -1
O=C1COc2ccc(C(=O)c3ccccc3C(=O)NCc3ccccc3)cc2N1 | 0.2 | 0.7 | -1.5 | 75* | 30
O=C(CCCN1C(=O)c2ccccc2C1=O)Nc1ccc(Br)cn1 | 1 | 0.9 | 0.02 | -4 | 10
COc1ccccc1N1CCN(S(=O)(=O)c2ccccc2)CC1 | 0.1 | 0.1 | -1.7 | 92* | 86*
COc1ccc(OCc2nc3ccccc3[nH]2)cc1 | 0.5 | 0.8 | 0 | 49 | 24
Cc1cc(C)c(S(=O)(=O)N(CC(=O)NCc2cccnc2)C2CCCCC2)c(C)c1 | 0 | 0.1 | -0.88 | 99* | 94*
O=C(Nc1c(F)c(F)c(F)c(F)c1F)C1CCCCC1 | 0.8 | 0.9 | 0.25 | 16 | 14
COc1cc2cc(C(=O)O)[nH]c2c(OC)c1OC | 1.1 | 1 | 1.3 | -11 | -1
O=C(N1CCOCC1)N(CCN1CCOCC1)Cc1cccc(Cl)c1 | 1 | 1.1 | 0.09 | -1 | -7
CCCCN(CC)S(=O)(=O)c1ccc(C(=O)Nc2nnc(COC)o2)cc1 | 1 | 0.4 | -0.79 | -5 | 64*
CCOc1ccc(C(=O)/C=C/c2ccc(SC)cc2)cc1 | 0.4 | 0.7 | -0.28 | 62* | 28
CCNc1nc(N)nc(Oc2ccc(OCCOc3ccccc3)nn2)n1 | 1 | 1 | 0.35 | 0 | -1
CCn1c(SCC(=O)Nc2ccc(S(N)(=O)=O)cc2)nnc1-c1cccc(OC)c1 | 1 | 0.8 | 1.2 | 2 | 24
CC(=O)N1CCc2cc(S(=O)(=O)NCCC(=O)N3CCN(Cc4ccccc4)CC3)ccc21 | 0.8 | 0.7 | 1.6 | 22 | 26
Cc1ccc(NC(=O)CN(C)C(=O)CCCN2C(=O)c3ccccc3C2=O)cc1 | 0.8 | 0.8 | 1.4 | 22 | 21
O=S(=O)(Nc1nccs1)c1ccc(NS(=O)(=O)c2cccs2)cc1 | 1.1 | 0.1 | 0.35 | -11 | 90*
COC(=O)Nc1ccc(S(=O)(=O)N2CCCCC2C(=O)NCc2ccco2)cc1 (stereo not drawn) | 0.6 | 1 | -0.04 | 42 | 0
CCOc1ccc(-n2c(SCC(=O)Nc3ccccc3C)n[nH]c2=O)cc1 | 0.8 | 1.2 | -1.1 | 20 | -24
O=C(CSC1=NCCS1)Nc1ccc(S(=O)(=O)N2CCCCCC2)cc1 | 0.6 | 0.4 | 0.75 | 39 | 62*
NC(=O)c1c(-c2ccccc2)oc2ccc(O)cc12 | 0.5 | 2.1* | 0.27 | 50 | -115
SMILES | CYP2C19 activ | CYP2C9 activ | PTK2B oligo ant | CYP2C19 inh | CYP2C9 inh
O=c1ccnc(SCc2ccccc2Cl)[nH]1 | 1 | 0.4 | 0.57 | -2 | 60*
C=CCN1CC2CC3(COc4cc(C)cc(C)c4)C=CC2(O3)C1=O (stereo not drawn) | 0.4 | 0.5 | 1.6 | 65* | 45
CCCCCSc1nnc2c(n1)OC(c1cccn1C)N(C(C)=O)c1ccccc1-2 (stereo not drawn) | 0.5 | 0.2 | -0.95 | 45 | 83*
CC1(C)Cc2c(sc(NC(=O)c3ccco3)c2C#N)C(C)(C)N1 | 1 | 1 | x | 3 | 0
CCOC(=O)c1sc(NC(=O)CSc2nnc(-c3ccc(OC)cc3)n2CCOC)nc1C | x | x | 0.53 | x | x
COC(=O)c1cc(-c2ccc3c(c2)OCO3)nc2ccccc12 | 0.9 | 0.6 | -0.88 | 7 | 39
